Test results from PubChem BioAssay.
Calls of active or inactive are those of the source.

Tests used:
[1] = small molecules captured by biotinylated probe aFSTL3 – biochemical, small-molecule microarray, fluorescence 635/667, stem cell growth factor project, primary screen (AID 1064); conditions: higher = more signal;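 also: measures binding of the biotinylated anti-FSTL3 antibody to printed compounds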
[2] = binders from COS7 lysate, DM2A8 probe, primary screen, torsin A project, cell lysate, small-molecule microarray, fluorescence 635/667 (AID 1065); conditions: higher = more signal, COS7 lysate expressing mutant human TOR1A
[3] = small molecules captured by biotinylated probe aFGF2 – biochemical, small-molecule microarray, fluorescence 635/667, stem cell growth factor project, primary screen (AID 1067); conditions: higher = more signal;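 also: measures binding of biotinylated aFGF2 protein to printed compounds on slides; z-score merges feature fluorescence and signal-to-noise across triplicate slides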
[4] = small molecules captured by biotinylated probe aFGF10 – biochemical, small-molecule microarray, fluorescence 635/667, stem cell growth factor project, primary screen (AID 1071); conditions: higher = more signal;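 also: score merges 667 nm spot intensity and signal to noise from triplicate slides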
[5] = molecular target: Neurogenic locus notch homolog protein 2 (Homo sapiens) (UniProt Q04721); test: small molecules binding Notch2 protein – biochemical, small-molecule microarray, 635 nm fluorescence, stem cell growth factors, primary screen (AID 1073); conditions: higher = more signal
Neurogenic locus notch homolog protein 2 (Homo sapiens), sequence (Q04721 whole entry, looked up, canonical isoform): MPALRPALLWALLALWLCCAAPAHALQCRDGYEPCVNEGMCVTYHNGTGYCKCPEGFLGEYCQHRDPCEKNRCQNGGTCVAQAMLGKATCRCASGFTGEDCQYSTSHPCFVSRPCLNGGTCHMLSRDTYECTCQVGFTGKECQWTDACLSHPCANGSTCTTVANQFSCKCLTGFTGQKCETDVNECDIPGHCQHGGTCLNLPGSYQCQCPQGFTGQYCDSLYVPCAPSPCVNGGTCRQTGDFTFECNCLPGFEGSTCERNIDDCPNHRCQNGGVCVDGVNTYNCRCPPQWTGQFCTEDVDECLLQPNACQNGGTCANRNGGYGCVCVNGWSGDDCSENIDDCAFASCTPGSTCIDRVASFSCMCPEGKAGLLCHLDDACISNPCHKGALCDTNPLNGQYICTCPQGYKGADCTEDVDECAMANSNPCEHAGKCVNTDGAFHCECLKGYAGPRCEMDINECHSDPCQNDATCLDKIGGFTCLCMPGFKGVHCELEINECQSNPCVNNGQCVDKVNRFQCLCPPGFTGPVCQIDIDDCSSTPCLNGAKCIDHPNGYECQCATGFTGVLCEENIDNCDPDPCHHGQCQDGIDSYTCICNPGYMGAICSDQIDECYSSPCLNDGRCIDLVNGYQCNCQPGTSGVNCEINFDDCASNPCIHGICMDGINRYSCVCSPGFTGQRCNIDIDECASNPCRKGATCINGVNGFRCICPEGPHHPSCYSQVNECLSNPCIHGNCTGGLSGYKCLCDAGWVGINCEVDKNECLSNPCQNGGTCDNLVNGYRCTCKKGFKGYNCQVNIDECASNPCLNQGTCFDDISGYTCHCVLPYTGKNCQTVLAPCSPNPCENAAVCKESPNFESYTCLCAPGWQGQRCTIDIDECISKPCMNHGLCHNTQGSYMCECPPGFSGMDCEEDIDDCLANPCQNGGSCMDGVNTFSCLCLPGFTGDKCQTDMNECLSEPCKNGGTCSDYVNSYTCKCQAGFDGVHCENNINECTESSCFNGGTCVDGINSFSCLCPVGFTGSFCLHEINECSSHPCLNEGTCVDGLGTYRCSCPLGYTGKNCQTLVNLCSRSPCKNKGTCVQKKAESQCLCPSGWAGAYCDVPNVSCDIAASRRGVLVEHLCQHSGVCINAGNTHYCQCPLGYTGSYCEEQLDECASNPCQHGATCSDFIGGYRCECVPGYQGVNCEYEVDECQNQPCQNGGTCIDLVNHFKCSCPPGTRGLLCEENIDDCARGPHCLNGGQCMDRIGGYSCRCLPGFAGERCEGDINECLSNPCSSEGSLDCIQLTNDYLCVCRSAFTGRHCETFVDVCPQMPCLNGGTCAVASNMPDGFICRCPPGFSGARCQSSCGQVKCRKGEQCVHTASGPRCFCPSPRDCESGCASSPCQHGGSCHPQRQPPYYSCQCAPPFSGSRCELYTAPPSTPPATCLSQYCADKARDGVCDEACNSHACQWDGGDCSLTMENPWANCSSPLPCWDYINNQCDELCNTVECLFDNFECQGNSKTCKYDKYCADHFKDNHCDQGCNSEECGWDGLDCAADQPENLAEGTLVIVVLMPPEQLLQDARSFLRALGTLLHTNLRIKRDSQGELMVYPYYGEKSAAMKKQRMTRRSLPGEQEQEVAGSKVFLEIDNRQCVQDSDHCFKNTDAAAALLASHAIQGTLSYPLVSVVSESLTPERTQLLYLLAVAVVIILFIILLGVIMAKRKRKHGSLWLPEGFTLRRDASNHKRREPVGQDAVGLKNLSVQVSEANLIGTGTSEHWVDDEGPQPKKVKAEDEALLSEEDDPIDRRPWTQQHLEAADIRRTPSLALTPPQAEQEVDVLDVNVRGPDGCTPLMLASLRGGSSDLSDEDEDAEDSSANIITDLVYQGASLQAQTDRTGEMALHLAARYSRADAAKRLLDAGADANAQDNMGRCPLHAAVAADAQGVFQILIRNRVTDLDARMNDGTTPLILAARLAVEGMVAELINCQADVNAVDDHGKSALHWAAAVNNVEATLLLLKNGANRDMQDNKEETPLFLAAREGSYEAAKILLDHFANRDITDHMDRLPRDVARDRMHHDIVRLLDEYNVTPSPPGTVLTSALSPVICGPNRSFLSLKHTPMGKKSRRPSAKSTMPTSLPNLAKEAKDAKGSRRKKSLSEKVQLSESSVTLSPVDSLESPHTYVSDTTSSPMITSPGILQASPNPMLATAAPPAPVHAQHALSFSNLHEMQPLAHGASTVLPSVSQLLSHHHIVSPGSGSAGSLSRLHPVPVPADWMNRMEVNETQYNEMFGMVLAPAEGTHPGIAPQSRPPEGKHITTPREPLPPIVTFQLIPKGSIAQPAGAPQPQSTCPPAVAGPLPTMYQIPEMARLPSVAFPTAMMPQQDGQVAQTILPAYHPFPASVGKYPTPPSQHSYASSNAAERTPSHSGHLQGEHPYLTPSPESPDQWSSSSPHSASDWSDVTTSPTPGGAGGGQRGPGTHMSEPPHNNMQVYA

[6] = molecular target: Pro-neuregulin-1, membrane-bound isoform (Homo sapiens) (UniProt Q02297); test: small molecules binding neuregulin-1 protein – biochemical, small-molecule microarray, fluorescence 635/667, psychiatric disease protein project, primary screen (AID 1075); conditions: NRG1 binding, 635 nm fluorescence, higher = more signal;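 also: score combines 667 nm spot fluorescence with signal to noise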
Pro-neuregulin-1, membrane-bound isoform (Homo sapiens), sequence (Q02297 whole entry, looked up, the tested form may be a part, canonical isoform): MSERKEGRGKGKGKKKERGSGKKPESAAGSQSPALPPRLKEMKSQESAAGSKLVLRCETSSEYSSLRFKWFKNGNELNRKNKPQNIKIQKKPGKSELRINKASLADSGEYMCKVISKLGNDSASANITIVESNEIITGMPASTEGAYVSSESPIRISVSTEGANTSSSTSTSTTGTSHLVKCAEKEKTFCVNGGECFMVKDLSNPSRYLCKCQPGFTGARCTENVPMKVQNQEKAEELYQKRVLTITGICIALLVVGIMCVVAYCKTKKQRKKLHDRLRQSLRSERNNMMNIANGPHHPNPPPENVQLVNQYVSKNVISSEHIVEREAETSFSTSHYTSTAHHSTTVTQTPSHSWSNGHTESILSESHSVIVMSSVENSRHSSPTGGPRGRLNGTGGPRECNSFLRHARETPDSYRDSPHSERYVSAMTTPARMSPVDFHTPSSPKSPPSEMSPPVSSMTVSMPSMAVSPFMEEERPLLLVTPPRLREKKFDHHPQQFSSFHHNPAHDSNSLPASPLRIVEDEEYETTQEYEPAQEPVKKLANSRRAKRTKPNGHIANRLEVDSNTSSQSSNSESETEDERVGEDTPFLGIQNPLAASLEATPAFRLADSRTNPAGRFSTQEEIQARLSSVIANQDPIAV

[7] = system: Neuregulin-1 EGF-like domain; test: small molecules binding NRG1 EGF domain – biochemical, small-molecule microarray, 635 nm fluorescence, primary screen (AID 1081); conditions: higher = more signal;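 also: binding of the protein to compounds printed on small-molecule microarray slides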
[8] = FRG1 expression reporter modulators in myotubes – cell-based, C2C12 myotubes, firefly/Renilla luciferase, luminescence, FRG1 inhibition for FSHD, primary screen (AID 1084); conditions: FRG1 promoter luciferase, higher = more signal, called active from +8 up or from −8 down
[9] = small molecules captured by biotinylated probe aFST – biochemical, small-molecule microarray, fluorescence 635/667, stem cell growth factor project, primary screen (AID 1086); conditions: higher = more signal;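 also: score merges 667 nm fluorescence with signal-to-noise of each printed compound spot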
[10] = binders of probe aHhip on microarray, primary screen, stem cell growth factor project, biochemical, small-molecule microarray, fluorescence 635/667 (AID 1087); conditions: higher = more signal;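 also: score merges spot fluorescence at 667nm with spot signal to noise ratio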

Compound | composite z-score [1] | composite z-score [2] | composite z-score [3] | composite z-score [4] | composite z-score [5] | composite z-score [6] | composite z-score [7] | z-score [8] | composite z-score [9] | composite z-score [10]
COc1cccc([C@H]2Oc3ccc(OC)cc3C(=NOC(C)CN3CCCCc4nc(C)c(C)cc43)[C@@H]2O)c1 (stereo not given in full) | 0.161 | -0.0173 | -0.0005 | 0.561 | 0.0879 | 0.996 | 0.632 | -2.06 (inactive) | -0.0285 | 0.0854
CC(C)CON=C1C[C@@H](O)[C@@H](O)[C@@H]2[C@@H]3C(=O)N(c4cccc(Oc5ccccc5)c4)C(=O)[C@@H]3CC[C@@H]12 | -0.509 | 0.14 | -0.13 | 0.206 | 0.336 | 0.61 | 1.1 | -1.18 (inactive) | -0.129 | 0.0373
C[C@@H]1CC[C@H]2C(=O)O[C@@H](Cc3ccccc3)CN2[C@H]1c1ccc(Br)cc1 | -0.395 | 0.207 | -0.185 | -0.112 | 0.526 | 0.649 | 0.408 | -0.205 (inactive) | 0.384 | -0.201
CCOC(=O)NN=C1C[C@@H](O)[C@@H](O)[C@@H]2[C@@H]3C(=O)N([C@@H](C)c4ccccc4)C(=O)[C@@H]3CC[C@H]12 | -0.322 | -0.0183 | -0.085 | 0.321 | 0.453 | -0.0718 | 0.0602 | -0.223 (inactive) | 0.252 | 0.138
COC(=O)CC=C[C@@H](C)[C@@H](C=NO[C@H](C)c1cn([C@@H]2COC[C@H]2O)nn1)NS(=O)(=O)c1ccc(C)cc1 | -0.279 | 0.612 | -0.0027 | 0.575 | 0.283 | 0.0806 | 0.928 | -1.24 (inactive) | 0.374 | -0.166
COc1ccc(O[C@H]2C=C[C@@H](c3ccccc3)O[C@@H]2CON=C2[C@H]3CCn4c(=O)n(-c5ccccc5)c(=O)n4[C@H]3[C@H](O)[C@@H]3O[C@H]23)cc1 | -0.135 | 0.451 | -0.0973 | 0.372 | 1.24 | 0.238 | 0.63 | -0.243 (inactive) | 0.358 | 0.197
C#CCCCON=C1[C@H]2CCn3c(=O)n(C)c(=O)n3[C@H]2[C@H](O)[C@@H]2O[C@H]12 | -0.454 | 0.588 | 0.0624 | 0.382 | 1.05 | -0.0714 | 0.58 | 0.678 (inactive) | 0.159 | 0.535
COC(=O)[C@H]1O[C@@H](c2c(OC)c(OC)c(C)c(OC)c2OC)[C@H](C)[C@@H](O)[C@H]1C | -0.341 | 0.499 | 0.0066 | 0.915 | 1.06 | 0.368 | 0.741 | -0.204 (inactive) | 0.224 | -0.0965
CCOC(=O)NN=C1C[C@@H](O)[C@@H](O)[C@@H]2[C@@H]3C(=O)N(C(C)(C)C)C(=O)[C@@H]3CC[C@H]12 | -0.306 | 0.367 | -0.163 | 0.255 | 0.444 | -0.135 | 0.603 | -0.848 (inactive) | 0.497 | 0.0401
CC(=O)O[C@H]1C2=CO[C@H](C)[C@H]3[C@H]4C5=C([C@H](O)[C@H]6O[C@H]6C5=O)[C@H](OC4C)[C@@]23C(=O)[C@@H]2O[C@@H]21 (stereo not given in full) | -0.186 | 0.0382 | -0.0724 | 0.705 | 0.673 | 0.435 | 1.01 | -3.35 (inactive) | 0.163 | 0.154
C[n+]1ccc(-c2ccc(CO)cc2)cc1 | 0.772 | -0.688 | -0.131 | -0.116 | 1.08 | 0.0728 | 0.0658 | 0.65 (inactive) | -0.0846 | 0.0053
C[C@@H](c1ccccc1)N1C(=O)[C@H]2[C@H]3[C@H](O)[C@H](O)CC(=NO[C@@H]4O[C@H](CO)[C@@H](O)[C@H](O)[C@H]4O)[C@@H]3CC[C@H]2C1=O | -0.395 | 0.764 | -0.0428 | 0.306 | 0.641 | -0.319 | 0.752 | 0.19 (inactive) | 0.205 | -0.0618
COc1cccc([C@H]2Oc3ccc(OC)cc3C(=NO[C@@H](C)c3cn([C@H](CO)Cc4ccccc4)nn3)[C@@H]2O)c1 | -0.234 | -0.346 | -0.133 | 0.226 | -0.188 | 0.428 | -0.123 | 0.213 (inactive) | 0.105 | -0.134
CCN1C(=O)[C@H]2[C@H]3[C@H](O)[C@H](O)CC(=NNC(=O)OCc4ccc(OC)cc4)[C@@H]3CC[C@H]2C1=O | 1.28 | -0.0691 | -0.0235 | 0.0306 | -0.213 | -0.295 | -0.46 | 0.127 (inactive) | 0.508 | -0.374
CO[C@H]1COC(=O)CCC[C@@H](C)[C@H](OC)COC(=O)[C@@H](C)NC(=O)CC=C[C@@H]1C | -0.467 | 2.11 | -0.235 | -0.0534 | -0.314 | -0.523 | -0.723 | 0.947 (inactive) | 0.0835 | -0.0994
COC(=O)[C@H](C)NC(=O)CCC1CC(OC(=O)NCc2cccc3ccccc23)CC2(CCCC(COC(=O)NCC(c3ccccc3)c3ccccc3)O2)O1 (stereo not given in full) | -0.766 | 0.233 | -0.0092 | 0.532 | 1.23 | 0.917 | 0.801 | 2.44 (inactive) | 0.157 | -0.134
CC(C)=CCCC(C)=CCON=C1C[C@@H](O)[C@@H](O)[C@@H]2[C@@H]3C(=O)N(C4CCCCC4)C(=O)[C@@H]3CC[C@@H]12 | 1.18 | 0.76 | -0.132 | 0.332 | -0.0557 | -0.148 | 0.598 | 0.735 (inactive) | 0.0152 | -0.374
